# In article PMC4336329 (PLoS ONE, 2015):
# Among all 310,000 compounds or so, about 14,000 (4.5%) showed an effect of 50% or more. Effects have a minus sign here. What follows is part of a selection rich in strong results, with near analogues and random picks from the rest.
# Biological target: human ether-à-go-go-related gene (hERG) potassium channel (human, UniProt Q12809)
# Test: primary screen, population patch clamp on CHO cells stably expressing hERG; higher = less effect of the substance
# 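Note: peak tail current of the secondary pulse compared with the same well before compound.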
# Chain of human ether-à-go-go-related gene (hERG) potassium channel (Q12809 whole entry, looked up): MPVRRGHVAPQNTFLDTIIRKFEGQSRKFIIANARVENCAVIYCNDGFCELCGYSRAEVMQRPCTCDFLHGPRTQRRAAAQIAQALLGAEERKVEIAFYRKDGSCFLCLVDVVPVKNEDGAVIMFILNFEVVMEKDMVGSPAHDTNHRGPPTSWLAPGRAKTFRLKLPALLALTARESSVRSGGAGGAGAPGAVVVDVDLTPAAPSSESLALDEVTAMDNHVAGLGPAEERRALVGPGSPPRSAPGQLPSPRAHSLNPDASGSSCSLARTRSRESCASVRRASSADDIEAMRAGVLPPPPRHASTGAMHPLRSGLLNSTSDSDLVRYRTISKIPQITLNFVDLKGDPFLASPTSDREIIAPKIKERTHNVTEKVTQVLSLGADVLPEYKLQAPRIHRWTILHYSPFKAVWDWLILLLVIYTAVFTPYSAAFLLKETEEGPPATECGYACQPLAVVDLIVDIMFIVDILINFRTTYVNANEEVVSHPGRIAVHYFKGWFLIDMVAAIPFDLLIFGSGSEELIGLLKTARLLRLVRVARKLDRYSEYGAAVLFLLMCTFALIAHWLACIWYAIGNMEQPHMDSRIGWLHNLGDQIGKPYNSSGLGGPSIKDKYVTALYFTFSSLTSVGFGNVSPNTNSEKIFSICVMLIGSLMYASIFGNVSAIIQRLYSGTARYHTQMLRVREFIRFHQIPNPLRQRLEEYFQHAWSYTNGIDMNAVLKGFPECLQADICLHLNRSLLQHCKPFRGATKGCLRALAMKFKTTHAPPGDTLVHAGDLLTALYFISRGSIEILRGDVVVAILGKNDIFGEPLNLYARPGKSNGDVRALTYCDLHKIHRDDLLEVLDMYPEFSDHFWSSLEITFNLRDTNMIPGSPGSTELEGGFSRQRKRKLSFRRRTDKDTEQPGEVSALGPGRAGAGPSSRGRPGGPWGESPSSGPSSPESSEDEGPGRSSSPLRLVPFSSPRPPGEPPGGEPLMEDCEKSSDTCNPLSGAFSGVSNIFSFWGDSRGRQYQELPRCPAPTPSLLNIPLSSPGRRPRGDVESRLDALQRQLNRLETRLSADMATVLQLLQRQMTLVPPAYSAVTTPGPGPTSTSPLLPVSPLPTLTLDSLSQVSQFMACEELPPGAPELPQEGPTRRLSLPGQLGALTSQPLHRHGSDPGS
row,Compound,"hERG current change (%, negative = inhibition) at 10uM [%]"
1,CCOC(=O)N1CCN(CC(=O)Nc2ccc([N+](=O)[O-])cc2C(=O)Nc2ccccc2F)CC1,-50.7
2,CSCCC(NC(=O)COc1ccccc1)C(=O)N1CC(C)CC(C)C1 (stereo not drawn),-41.4
3,CCOC(=O)C1CCN(C(=O)c2ccccc2CCc2ccccc2)CC1,-8.95
4,Cc1cc(N2CCN(C/C=C/c3ccccc3)CC2)n2ncnc2n1,-71.5
5,CCC(C)c1ccc(NC(=O)C2CC2)cc1 (stereo not drawn),5.22
6,CCNC(=O)CC1C(=O)N(c2ccccc2)C(=O)N1CCC(C)C (stereo not drawn),5.26
7,Cl.OCCN1CCN(CC/C=C2/c3ccccc3Sc3ccc(Cl)cc32)CC1,-68.8
8,COc1ccc(CCN(C)CCC(=O)Nc2ccc(C)cc2)cc1OC.Cl,-64.3
9,CN1CCN(S(=O)(=O)c2cccc(C(=O)N(C)Cc3cccs3)c2)CC1,-7.83
10,CCOc1ccc(CN(C)CC(=O)Nc2cccc3ccccc23)cc1OC.O=C(O)C(=O)O,-16.5
11,COc1cccc(-n2cc(CNCc3c(C(=O)N(C)C)nc4ccc(Cl)cn34)cn2)c1,-55.9
12,CS(=O)(=O)N(Cc1ccc(C(=O)NN=C2CCCC2)cc1)c1ccccc1,8.63
13,CC(NC(=O)C(C)(C)C)C(c1cccs1)N1CCN(Cc2ccccc2)CC1 (stereo not drawn),-14.3
14,Cc1ccc(CNc2ccc3nnc(-c4ccccc4)n3n2)cc1,15.7
15,CC(C)Oc1cccc(-c2cc(C(=O)NN3CCOCC3)c3ccccc3n2)c1,-60.8
16,CC(C)(CO)NCc1ccccc1OCC(=O)Nc1ccccc1,-14
17,COCC(C)n1c(C)cc(C(=O)CSc2cc(C)c3ccccc3n2)c1C (stereo not drawn),4.64
18,COC(=O)C1=C(C(=O)OC)[C@@H]2N(C)c3ccc(OC)cc3[C@@]23C[C@@H](C(=O)OC)N(C(=O)NCCBr)C3=N1,-32.9
19,CN1CCN(C(=O)c2cc(=O)c3cc(Cl)ccc3o2)CC1,-28.1
20,CCS(=O)(=O)Nc1cccc(C(=C2CCCCC2)c2cnc[nH]2)c1,-30.2
21,C/C(=N/NC(=O)c1ccncc1)c1ccc(NC(=O)c2ccccc2)cc1,7.92
22,O=C(c1ccco1)N1CCc2ccccc21,-3.68
23,Cc1cccn2c(=O)c3cc(C#N)c(=NC(=O)c4ccco4)n(Cc4ccco4)c3nc12,-55.4

row,Compound,"hERG current change (%, negative = inhibition) at 10uM [%]"
1,N#CCOc1coc(CN2CCN(c3cccc(Cl)c3)CC2)cc1=O,-0.696
2,CCOC(=O)c1csc(NC(=O)c2ccc(S(=O)(=O)N(C)C)cc2)n1,-20.9
3,COc1ccccc1OCC(O)CN1CCN(C(=O)c2ccccc2)CC1.Cl (stereo not drawn),1.39
4,O=C(N/N=C1\CCCc2ccccc21)c1ccc([N+](=O)[O-])cc1Cl,-3.01
5,CCOc1cc(/C=C2\COc3ccccc3C2=O)ccc1OCC(=O)N(C)C,-10.3
6,Cc1nc2ncnn2c(C)c1C/C=C/c1ccccc1,-15.3
7,O=C1CCN(CCc2ccccc2)CCN1[C@H](CSc1ccccc1)c1ccccc1,-78.7
8,COc1cc(CNC(C)c2ccccc2)c(Br)cc1OCC(N)=O (stereo not drawn),-17.2
9,Cc1ccc(N(C)S(=O)(=O)c2ccc(-c3ccc(=O)[nH]n3)s2)cc1C,13.7
10,CCOc1ccccc1C(=O)N(CN1CCCC1=O)c1cccc(Cl)c1,-3.65
11,O=C(Cc1cscn1)c1ccc(O)cc1O,-9.71
12,CCCCN(C)C(=O)c1nc2ccccn2c1CN1CCC[C@H]1CO,3.21
13,O=C(O)C(=O)O.c1ccc(OCCN2CCN(C(c3ccccc3)c3ccccc3)CC2)cc1,-14.6
14,CCOc1ccc(OCC(O)CNC2CCN(Cc3ccccc3)CC2)cc1.O=C(O)C(=O)O (stereo not drawn),-62.8
15,COc1ccccc1N1CCN(CC(=O)Nc2ccc3c(c2)OCCO3)CC1,-6.03
16,O=C1CC[C@@H](CN(Cc2ccccc2)Cc2cn[nH]c2-c2cc3ccccc3o2)N1,-6.77
17,C=C(C)CSc1nc2c(c(=O)[nH]c(=O)n2C)n1Cc1ccccc1,-12.3
18,CC(=O)Nc1ccc(NS(=O)(=O)c2ccc(-c3cnc(C4CC4)o3)cc2)cc1,3.37
19,O=C(c1noc2c1CCCC2)N1CCN(c2ccccc2)CC1,-17.6
20,COc1ccc(CN(CCO)CCO)cc1[N+](=O)[O-].Cl,3.54
21,O=C(C[n+]1cc2ccccc2c2ccccc21)c1ccccc1.[Br-],-73.8
22,COC(=O)c1ccc(NC(=O)C[n+]2ccccc2C)cc1.[Cl-],10.1
